Reference: ChEMBL document CHEMBL1961873, “Compounds: GSK PKIS; Assays: Nanosyn kinase panel” (2012)

How the values were obtained:
[1] = target: Ribosomal protein S6 kinase alpha-6 (Homo sapiens) (UniProt Q9UK32); conditions: at 1 µM;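 note: each value is a mean inhibition of RSK4 from a GSK PKIS panel screen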
[2] = target: T1, Serine/threonine-protein kinase Sgk1 (Homo sapiens) (UniProt O00141); conditions: at 0.1 µM
T1 sequence (whole entry): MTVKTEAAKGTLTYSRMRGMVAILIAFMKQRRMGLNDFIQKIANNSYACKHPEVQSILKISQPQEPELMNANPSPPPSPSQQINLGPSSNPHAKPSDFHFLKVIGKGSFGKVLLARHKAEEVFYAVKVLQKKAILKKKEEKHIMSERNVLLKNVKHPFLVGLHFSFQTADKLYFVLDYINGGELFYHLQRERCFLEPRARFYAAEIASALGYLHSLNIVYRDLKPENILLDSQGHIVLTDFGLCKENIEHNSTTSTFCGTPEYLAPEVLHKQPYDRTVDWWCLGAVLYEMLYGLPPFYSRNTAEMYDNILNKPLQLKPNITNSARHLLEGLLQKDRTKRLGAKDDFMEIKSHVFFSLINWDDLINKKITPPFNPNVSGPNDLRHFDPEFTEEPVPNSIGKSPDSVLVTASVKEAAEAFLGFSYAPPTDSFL

[3] = target: T1, Serine/threonine-protein kinase Sgk1 (Homo sapiens); conditions: at 1 µM
[4] = target: T2, Serine/threonine-protein kinase Sgk2 (Homo sapiens) (UniProt Q9HBY8); conditions: at 0.1 µM
T2 sequence (whole entry): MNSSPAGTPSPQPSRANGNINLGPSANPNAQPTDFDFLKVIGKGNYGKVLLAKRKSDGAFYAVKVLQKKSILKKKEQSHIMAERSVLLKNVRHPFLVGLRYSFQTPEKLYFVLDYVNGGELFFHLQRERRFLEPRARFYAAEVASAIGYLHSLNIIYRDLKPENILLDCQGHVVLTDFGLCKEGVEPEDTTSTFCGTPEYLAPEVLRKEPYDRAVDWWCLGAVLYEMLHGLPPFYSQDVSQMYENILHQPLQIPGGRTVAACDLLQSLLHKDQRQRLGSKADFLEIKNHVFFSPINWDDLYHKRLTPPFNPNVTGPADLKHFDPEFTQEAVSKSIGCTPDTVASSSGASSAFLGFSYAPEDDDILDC

[5] = target: T2, Serine/threonine-protein kinase Sgk2 (Homo sapiens); conditions: at 1 µM
[6] = target: T3, Serine/threonine-protein kinase Sgk3 (Homo sapiens) (UniProt Q96BR1); conditions: at 0.1 µM
T3 sequence (whole entry): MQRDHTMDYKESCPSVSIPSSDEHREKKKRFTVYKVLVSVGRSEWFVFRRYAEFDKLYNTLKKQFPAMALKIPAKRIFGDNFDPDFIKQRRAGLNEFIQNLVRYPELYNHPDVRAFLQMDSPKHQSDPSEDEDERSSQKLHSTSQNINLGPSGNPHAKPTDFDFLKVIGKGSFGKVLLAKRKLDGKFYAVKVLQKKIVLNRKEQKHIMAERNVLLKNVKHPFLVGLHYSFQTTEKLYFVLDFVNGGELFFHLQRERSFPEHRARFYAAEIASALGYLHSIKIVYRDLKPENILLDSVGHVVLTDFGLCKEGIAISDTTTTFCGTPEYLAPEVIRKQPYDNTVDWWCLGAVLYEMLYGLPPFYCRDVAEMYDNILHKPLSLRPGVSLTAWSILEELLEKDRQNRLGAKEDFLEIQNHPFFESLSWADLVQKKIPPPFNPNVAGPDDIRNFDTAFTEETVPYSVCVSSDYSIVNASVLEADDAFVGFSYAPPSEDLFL

[7] = target: T3, Serine/threonine-protein kinase Sgk3 (Homo sapiens); conditions: at 1 µM
[8] = target: 5'-AMP-activated protein kinase catalytic subunit alpha-1 (Homo sapiens) (UniProt Q13131); conditions: at 0.1 µM
Sequence of 5'-AMP-activated protein kinase catalytic subunit alpha-1 (Homo sapiens) (Q13131 whole entry, looked up): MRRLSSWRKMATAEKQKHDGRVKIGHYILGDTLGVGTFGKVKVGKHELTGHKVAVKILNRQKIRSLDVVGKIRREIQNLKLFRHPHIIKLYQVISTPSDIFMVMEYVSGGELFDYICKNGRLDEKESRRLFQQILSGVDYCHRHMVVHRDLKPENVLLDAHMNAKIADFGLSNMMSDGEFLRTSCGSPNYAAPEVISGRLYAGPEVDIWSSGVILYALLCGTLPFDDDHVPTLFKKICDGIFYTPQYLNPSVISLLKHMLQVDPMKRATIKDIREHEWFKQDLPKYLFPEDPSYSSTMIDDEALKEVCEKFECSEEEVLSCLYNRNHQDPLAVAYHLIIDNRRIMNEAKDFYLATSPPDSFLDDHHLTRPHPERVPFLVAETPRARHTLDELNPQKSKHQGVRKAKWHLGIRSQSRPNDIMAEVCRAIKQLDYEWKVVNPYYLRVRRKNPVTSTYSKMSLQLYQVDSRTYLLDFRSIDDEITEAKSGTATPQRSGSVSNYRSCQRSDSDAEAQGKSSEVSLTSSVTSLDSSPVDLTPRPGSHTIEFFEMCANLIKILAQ

[9] = target: 5'-AMP-activated protein kinase catalytic subunit alpha-1 (Homo sapiens) (UniProt Q13131); conditions: at 1 µM
[10] = target: 5'-AMP-activated protein kinase catalytic subunit alpha-2 (Homo sapiens) (UniProt P54646); conditions: at 0.1 µM
Sequence of 5'-AMP-activated protein kinase catalytic subunit alpha-2 (Homo sapiens) (P54646 whole entry, looked up): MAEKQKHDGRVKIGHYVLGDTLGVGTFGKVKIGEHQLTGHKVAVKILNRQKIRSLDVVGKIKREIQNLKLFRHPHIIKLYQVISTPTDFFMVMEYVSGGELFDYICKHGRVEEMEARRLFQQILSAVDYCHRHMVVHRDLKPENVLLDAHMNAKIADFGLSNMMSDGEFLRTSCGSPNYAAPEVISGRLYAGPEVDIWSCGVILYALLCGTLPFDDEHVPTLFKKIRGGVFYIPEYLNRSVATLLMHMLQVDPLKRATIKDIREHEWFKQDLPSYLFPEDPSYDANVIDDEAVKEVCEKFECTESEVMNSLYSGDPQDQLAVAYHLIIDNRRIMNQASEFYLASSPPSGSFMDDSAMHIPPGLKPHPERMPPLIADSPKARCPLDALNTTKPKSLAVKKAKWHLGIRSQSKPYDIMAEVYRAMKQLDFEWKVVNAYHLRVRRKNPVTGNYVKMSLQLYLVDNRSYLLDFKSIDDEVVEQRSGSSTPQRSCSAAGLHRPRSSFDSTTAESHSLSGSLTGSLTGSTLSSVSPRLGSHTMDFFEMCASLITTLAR

[11] = target: 5'-AMP-activated protein kinase catalytic subunit alpha-2 (Homo sapiens) (UniProt P54646); conditions: at 1 µM
[12] = target: T4, NUAK family SNF1-like kinase 1 (Homo sapiens) (UniProt O60285); conditions: at 0.1 µM
T4 sequence (whole entry): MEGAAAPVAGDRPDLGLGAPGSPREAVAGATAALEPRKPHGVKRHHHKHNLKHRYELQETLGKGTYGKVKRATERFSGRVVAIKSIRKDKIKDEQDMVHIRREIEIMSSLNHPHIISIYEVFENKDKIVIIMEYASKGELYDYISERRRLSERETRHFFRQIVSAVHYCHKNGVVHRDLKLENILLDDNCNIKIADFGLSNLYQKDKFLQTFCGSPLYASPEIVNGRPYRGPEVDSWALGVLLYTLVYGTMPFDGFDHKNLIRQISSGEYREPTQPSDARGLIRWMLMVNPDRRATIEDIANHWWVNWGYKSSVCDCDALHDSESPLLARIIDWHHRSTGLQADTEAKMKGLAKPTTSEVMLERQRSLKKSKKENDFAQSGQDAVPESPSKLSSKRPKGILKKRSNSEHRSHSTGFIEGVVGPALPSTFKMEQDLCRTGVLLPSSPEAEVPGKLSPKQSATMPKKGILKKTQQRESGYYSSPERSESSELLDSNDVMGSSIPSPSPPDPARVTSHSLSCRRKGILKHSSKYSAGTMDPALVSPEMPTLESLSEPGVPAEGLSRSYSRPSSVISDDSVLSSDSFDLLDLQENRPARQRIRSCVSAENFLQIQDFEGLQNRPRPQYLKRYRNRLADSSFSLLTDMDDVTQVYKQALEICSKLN

[13] = target: T4, NUAK family SNF1-like kinase 1 (Homo sapiens); conditions: at 1 µM
[14] = target: T5, Serine/threonine-protein kinase BRSK1 (Homo sapiens) (UniProt Q8TDC3); conditions: at 0.1 µM
T5 sequence (whole entry): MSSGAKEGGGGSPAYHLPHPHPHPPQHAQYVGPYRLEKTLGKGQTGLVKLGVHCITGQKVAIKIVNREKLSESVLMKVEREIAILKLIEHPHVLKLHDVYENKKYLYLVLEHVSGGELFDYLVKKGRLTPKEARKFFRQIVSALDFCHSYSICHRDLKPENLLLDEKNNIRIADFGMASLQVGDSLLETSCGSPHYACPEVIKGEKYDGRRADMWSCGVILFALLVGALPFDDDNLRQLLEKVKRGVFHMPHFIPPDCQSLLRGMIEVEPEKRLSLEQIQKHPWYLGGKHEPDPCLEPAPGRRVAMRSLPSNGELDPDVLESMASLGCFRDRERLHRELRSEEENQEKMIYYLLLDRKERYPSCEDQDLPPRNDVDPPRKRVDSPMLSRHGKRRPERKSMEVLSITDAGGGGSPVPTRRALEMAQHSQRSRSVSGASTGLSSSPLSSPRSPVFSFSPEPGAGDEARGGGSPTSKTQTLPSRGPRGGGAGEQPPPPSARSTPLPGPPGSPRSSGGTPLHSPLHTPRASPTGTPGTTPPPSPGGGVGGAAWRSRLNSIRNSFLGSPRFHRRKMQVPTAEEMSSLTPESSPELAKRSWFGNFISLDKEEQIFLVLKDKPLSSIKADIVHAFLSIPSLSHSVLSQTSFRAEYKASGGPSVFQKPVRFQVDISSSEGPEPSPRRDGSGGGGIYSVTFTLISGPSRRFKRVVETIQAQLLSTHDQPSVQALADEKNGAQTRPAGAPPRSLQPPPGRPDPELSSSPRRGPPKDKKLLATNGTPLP

[15] = target: T5, Serine/threonine-protein kinase BRSK1 (Homo sapiens); conditions: at 1 µM
[16] = target: T6, Serine/threonine-protein kinase BRSK2 (Homo sapiens) (UniProt Q8IWQ3); conditions: at 0.1 µM
T6 sequence (whole entry): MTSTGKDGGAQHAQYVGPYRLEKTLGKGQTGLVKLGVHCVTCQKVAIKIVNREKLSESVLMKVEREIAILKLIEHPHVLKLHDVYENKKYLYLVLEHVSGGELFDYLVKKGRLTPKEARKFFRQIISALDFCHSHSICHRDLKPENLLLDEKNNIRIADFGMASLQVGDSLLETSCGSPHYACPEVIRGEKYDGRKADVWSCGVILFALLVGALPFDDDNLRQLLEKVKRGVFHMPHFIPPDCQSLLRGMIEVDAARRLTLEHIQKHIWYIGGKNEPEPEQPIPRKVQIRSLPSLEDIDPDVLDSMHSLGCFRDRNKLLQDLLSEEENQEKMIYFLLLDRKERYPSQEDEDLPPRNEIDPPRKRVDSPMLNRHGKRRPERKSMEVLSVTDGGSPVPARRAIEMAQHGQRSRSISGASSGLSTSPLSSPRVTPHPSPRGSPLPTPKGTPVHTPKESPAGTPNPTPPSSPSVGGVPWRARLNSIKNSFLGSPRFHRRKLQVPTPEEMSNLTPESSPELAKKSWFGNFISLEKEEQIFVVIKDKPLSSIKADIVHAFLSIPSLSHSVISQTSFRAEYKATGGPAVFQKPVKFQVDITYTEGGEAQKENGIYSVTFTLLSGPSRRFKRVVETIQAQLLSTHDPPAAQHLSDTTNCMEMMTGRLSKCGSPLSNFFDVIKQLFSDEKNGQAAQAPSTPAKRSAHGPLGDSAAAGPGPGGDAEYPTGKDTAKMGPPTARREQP

[17] = target: T6, Serine/threonine-protein kinase BRSK2 (Homo sapiens); conditions: at 1 µM
[18] = target: Calcium/calmodulin-dependent protein kinase type 1D (Homo sapiens) (UniProt Q8IU85); conditions: at 0.1 µM
Sequence of Calcium/calmodulin-dependent protein kinase type 1D (Homo sapiens) (Q8IU85 whole entry, looked up): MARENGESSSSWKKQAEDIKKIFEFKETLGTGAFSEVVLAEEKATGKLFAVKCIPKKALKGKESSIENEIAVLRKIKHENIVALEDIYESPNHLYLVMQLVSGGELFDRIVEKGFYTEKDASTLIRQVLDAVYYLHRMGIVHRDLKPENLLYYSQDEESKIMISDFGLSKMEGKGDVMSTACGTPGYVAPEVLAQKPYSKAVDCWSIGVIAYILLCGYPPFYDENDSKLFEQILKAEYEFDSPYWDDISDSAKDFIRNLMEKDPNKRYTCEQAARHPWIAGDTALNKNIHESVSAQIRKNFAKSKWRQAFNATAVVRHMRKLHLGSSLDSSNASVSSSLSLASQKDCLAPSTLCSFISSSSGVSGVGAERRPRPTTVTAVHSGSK

[19] = target: Calcium/calmodulin-dependent protein kinase type 1D (Homo sapiens) (UniProt Q8IU85); conditions: at 1 µM
[20] = target: Calcium/calmodulin-dependent protein kinase type II subunit alpha (Homo sapiens) (UniProt Q9UQM7); conditions: at 0.1 µM;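 note: reported values are averages (mean inhibition of CAMK2A)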
Sequence of Calcium/calmodulin-dependent protein kinase type II subunit alpha (Homo sapiens) (Q9UQM7 whole entry): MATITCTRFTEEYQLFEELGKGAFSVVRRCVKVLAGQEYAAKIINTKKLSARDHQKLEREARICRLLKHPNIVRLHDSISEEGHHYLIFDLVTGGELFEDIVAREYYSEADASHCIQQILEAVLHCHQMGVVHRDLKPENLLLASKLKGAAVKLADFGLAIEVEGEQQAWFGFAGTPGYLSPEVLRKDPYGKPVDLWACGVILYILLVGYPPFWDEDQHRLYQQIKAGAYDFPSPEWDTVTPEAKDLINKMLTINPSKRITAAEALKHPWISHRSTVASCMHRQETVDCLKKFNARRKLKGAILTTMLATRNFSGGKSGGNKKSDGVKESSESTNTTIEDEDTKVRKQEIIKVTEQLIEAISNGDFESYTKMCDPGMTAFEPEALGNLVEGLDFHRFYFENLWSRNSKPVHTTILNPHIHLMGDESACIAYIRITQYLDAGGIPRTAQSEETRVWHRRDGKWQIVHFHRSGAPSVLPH

Sequence of Ribosomal protein S6 kinase alpha-6 (Homo sapiens) (Q9UK32 whole entry): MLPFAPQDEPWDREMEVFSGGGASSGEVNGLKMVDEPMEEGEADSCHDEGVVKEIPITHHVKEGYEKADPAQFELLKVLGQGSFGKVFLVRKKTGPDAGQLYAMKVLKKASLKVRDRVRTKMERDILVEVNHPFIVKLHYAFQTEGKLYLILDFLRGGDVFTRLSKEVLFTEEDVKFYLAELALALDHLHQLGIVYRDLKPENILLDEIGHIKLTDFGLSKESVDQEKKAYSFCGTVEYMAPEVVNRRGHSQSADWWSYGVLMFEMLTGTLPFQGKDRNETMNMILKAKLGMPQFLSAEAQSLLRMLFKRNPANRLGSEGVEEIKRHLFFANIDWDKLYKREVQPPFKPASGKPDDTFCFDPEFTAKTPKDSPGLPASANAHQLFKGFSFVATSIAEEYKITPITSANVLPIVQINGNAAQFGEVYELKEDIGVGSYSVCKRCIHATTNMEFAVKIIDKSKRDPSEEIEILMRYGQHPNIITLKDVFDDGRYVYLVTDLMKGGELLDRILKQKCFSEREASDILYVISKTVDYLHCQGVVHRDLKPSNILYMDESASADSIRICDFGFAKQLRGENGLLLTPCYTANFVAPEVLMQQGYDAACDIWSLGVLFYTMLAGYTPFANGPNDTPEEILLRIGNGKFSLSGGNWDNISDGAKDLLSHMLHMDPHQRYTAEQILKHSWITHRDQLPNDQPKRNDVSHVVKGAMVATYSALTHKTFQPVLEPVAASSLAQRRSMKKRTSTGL

Compound | inhibition [1] [%] | inhibition [2] [%] | inhibition [3] [%] | inhibition [4] [%] | inhibition [5] [%] | inhibition [6] [%] | inhibition [7] [%] | inhibition [8] [%] | inhibition [9] [%] | inhibition [10] [%] | inhibition [11] [%] | inhibition [12] [%] | inhibition [13] [%] | inhibition [14] [%] | inhibition [15] [%] | inhibition [16] [%] | inhibition [17] [%] | inhibition [18] [%] | inhibition [19] [%] | inhibition [20] [%]
CCS(=O)(=O)c1ccc(OC)c(Nc2nccc(N(C)c3ccc4c(C)n[nH]c4c3)n2)c1 | -0.55 | 2.43 | 2.8 | 4.15 | 2.6 | 3.28 | 1.75 | 1.93 | 2.62 | 2.9 | 3.91 | -0.8 | -2.26 | 0.17 | 4.69 | 3.82 | 4.12 | 3.64 | 0.51 | 2.57
NS(=O)(=O)c1ccc(N/N=C2\C(=O)Nc3ccc(Cl)cc32)cc1 | 3.15 | 3.68 | 7.28 | 2.41 | 5.65 | 4.29 | 3.61 | 6.79 | 16.1 | 1.86 | 12.9 | 11 | 48.9 | 0.76 | 8.96 | 3.16 | 14.9 | 0.02 | 0.47 | 2.65
Nc1nccc(C#Cc2cncnc2Nc2ccc(OCc3cccc(F)c3)c(Cl)c2)n1 | 1 | 2.17 | 2.96 | 1.54 | 3.69 | 2.12 | 3.95 | 3.13 | 5.37 | 1.22 | 6.02 | 2.82 | 9.68 | 3.95 | 8.92 | 4.89 | 10.8 | -0.54 | 2.27 | 3.24
c1ccc(Cc2nc3ccc(Nc4ncnc5ccccc45)cc3[nH]2)cc1 | 0.98 | 1.05 | 6.43 | 1.59 | 5.44 | 2.24 | 3.66 | 3.03 | 4.08 | -0.36 | 2.91 | 4.96 | 5.29 | -0.34 | 3.16 | 1.93 | 5 | -0.7 | 0.04 | 2.75
CCS(=O)(=O)c1ccc(OC)c(Nc2ncc(-c3cccc(OC)c3)o2)c1 | 3.54 | 1.35 | 2.05 | 3.12 | 5.99 | 3.65 | -0.11 | 1.32 | 1.33 | -0.63 | 4.19 | 2.41 | 13.4 | 1.53 | -0.15 | 0.33 | 0.66 | 0.03 | 1.97 | 2.7
Cc1ccc(Nc2ccnc(Nc3cccc(C(N)=O)c3)n2)cc1O | 7.33 | 1.93 | 4.05 | 5.55 | 3.06 | 1.32 | 3.83 | 2.46 | 6.79 | 1.35 | 5.29 | 7.76 | 41.1 | 0.1 | 6.23 | 2.24 | 9.72 | 1.34 | 4.12 | 3.21
NS(=O)(=O)c1ccc(-c2cc3ccncc3cc2OCc2ccccc2)cc1 | 0.34 | 2.5 | 2.69 | 1.44 | -1.22 | 0.75 | 2.72 | 2.82 | 3.15 | 0.66 | 2.32 | -0.67 | -0.08 | -0.48 | 0.47 | 0.96 | 2.69 | -6.04 | 0.65 | 1.83
COc1ccc(-c2nn3ncccc3c2-c2ccnc(Nc3cccc(C(F)(F)F)c3)n2)cc1 | 0.26 | 1.37 | 2.02 | 1.57 | 4.94 | 3.1 | 3.41 | 2.78 | 3.84 | 1.06 | 3.96 | 0.91 | -0.63 | -0.24 | 1.65 | 2.63 | 2.85 | 0.46 | 0.37 | 2.25
COc1cccc(-n2ncc3c(N/N=C/c4ccc(S(C)(=O)=O)cc4)ncnc32)c1 | 3.2 | 3.81 | 10.1 | 6.74 | 4.33 | -0.55 | 2.6 | 1.41 | 2 | 3.56 | 4.43 | 14.7 | 37.4 | 13.7 | 52.5 | 20.1 | 60.8 | 0.78 | 0.51 | -0.15
COC(=O)Nc1nc2cc(Oc3ccc(NC(=O)Nc4cccc(Br)c4)cc3)ccc2[nH]1 | 1.35 | 4.42 | 6.16 | 2.07 | 3.07 | 2.77 | 3.45 | 2.86 | 2.58 | 0.56 | 4.23 | 3.02 | 2.47 | -0.15 | 0.86 | 2 | 0.84 | 1.16 | 0.29 | 3.25
O=C(Nc1ccc(Oc2ccc3[nH]c(NC(=O)c4ccco4)nc3c2)cc1)Nc1cc(C(F)(F)F)ccc1F | 3.95 | 0.67 | -0.62 | 0.44 | 2.52 | 0.1 | -0.97 | 1.07 | 2.39 | 1.95 | 3.81 | 0.89 | 5.7 | 0.62 | -0.05 | -0.37 | 1.01 | 0.46 | 3.08 | 0.33
